The text below walks through data of PubChem BioAssay.

The target of one test is Albumin (Bos taurus) (UniProt P02769). Nature of the test: compounds binding labelled BSA control protein – biochemical, small-molecule microarray, Alexa647 label, 635/667 nm fluorescence, artefact control for SMM control protein annotation, profiling panel (AID 1118).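 Also: score merges 667 nm emission intensity and signal-to-noise per printed compound spot.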 Particulars: BSA-A647 binding, fluorescence 635 nm, higher = more signal.
Chain of Albumin (Bos taurus) (P02769 whole entry, looked up): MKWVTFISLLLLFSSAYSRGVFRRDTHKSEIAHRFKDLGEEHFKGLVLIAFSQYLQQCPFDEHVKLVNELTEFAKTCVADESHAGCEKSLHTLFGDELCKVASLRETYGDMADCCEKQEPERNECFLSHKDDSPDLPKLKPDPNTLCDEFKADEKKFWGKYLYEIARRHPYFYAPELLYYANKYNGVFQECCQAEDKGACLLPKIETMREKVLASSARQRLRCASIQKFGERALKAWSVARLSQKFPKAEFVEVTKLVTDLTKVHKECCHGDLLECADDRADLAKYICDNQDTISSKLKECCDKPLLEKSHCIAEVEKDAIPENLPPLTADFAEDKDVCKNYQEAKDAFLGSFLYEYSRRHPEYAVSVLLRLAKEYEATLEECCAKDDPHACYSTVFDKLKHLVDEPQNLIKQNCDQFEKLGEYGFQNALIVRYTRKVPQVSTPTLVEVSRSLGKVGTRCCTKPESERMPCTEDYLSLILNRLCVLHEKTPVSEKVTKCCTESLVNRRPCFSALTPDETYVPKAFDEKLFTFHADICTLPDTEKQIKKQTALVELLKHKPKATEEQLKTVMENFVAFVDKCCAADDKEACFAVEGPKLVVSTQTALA
A short description of test [1]: probe aXIP binding to arrayed compounds – biochemical, NeuroSMM set, 635/667 nm fluorescence, primary screen (AID 1119).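 Also: probe is the protein aXip251-270 applied at 1 µg/mL to compound-printed slides; binding of probe to printed compounds measured as 667 nm fluorescence plus signal to noise.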 The conditions noted are these: small-molecule microarray, higher = more signal, called active from +8 up or from −8 down.
Test [2] can be described thus: probe aNOTCH3 binding on compound microarray – biochemical, small-molecule microarray, 635/667 nm fluorescence, primary screen (AID 1120).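 Also: probe is a biotin-tagged antibody raised against NOTCH3 rather than NOTCH3 protein; score merges spot fluorescence near 667 nm with spot signal to noise.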 Particulars: higher = more signal.
Test [3] can be described thus: probe aNOTCH2 binding on compound microarray – biochemical, small-molecule microarray, 635/667 nm fluorescence, primary screen (AID 1121).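 Also: score merges feature fluorescence read at 667 nm with its signal to noise.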 The conditions noted are these: higher = more signal.
Test [4] has as its target Carbonic anhydrase 2 (Homo sapiens) (UniProt P00918). Nature of the test: compounds binding carbonic anhydrase 2 – biochemical, small-molecule microarray, Alexa647-labelled CAII, profiling panel (AID 1122). Particulars: CAII-A647 binding fluorescence, higher = more signal.
Test [5] is described as follows: COS7 lysate on small-molecule microarray, probe aHis, 635 nm (AID 1123).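 Also: z-score combines 667nm fluorescence intensity with signal-to-noise per printed compound spot.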 The conditions noted are these: COS7 cell lysate, fluorescence, higher = more signal.
The nature of test [6]: probe aLAP1 signal on lysate-treated microarray – cell lysate, small-molecule microarray, COS7 lysate, primary screen (AID 1124).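 Also: lysate comes from COS7 cells expressing LAP1 and is applied at 0.3 µg/mL; score merges spot fluorescence near 667 nm with signal-to-noise over triplicate slides.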 Particulars: probe aLAP1, fluorescence, higher = more signal.
The subject of another test is Sam68 (KHDRBS1). As to the kind of experiment: compounds binding KHDRBS1 protein – biochemical, small-molecule microarray, 635 nm fluorescence, primary screen (AID 1125).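 Also: score merges 667 nm channel intensity with signal to noise over triplicate slides.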 The conditions noted are these: higher = more signal.
In test [7] the test system is Chordin-like protein 2 (CHRDL2). As to the kind of experiment: compounds binding chordin-like 2 – biochemical, small-molecule microarray, 635 nm fluorescence, primary screen (AID 1126).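 Also: printed compound slides probed with Chrdl2 protein at 4 µg/mL for 1 h at 4 C; score merges 667 nm emission intensity with signal to noise over three replicate slides.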 The conditions noted are these: fluorescence 635 nm, higher = more signal.
Test [8] addresses Concanavalin-A (Canavalia ensiformis) (UniProt P02866). As to the kind of experiment: compounds binding concanavalin A lectin – biochemical, small-molecule microarray, Alexa647 label, 635 nm, artefact control for SMM control protein annotation, primary screen (AID 1127).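 Also: z combines 667 nm emission intensity with signal-to-noise across three replicate slides.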 The conditions noted are these: ConA-A647 binding fluorescence, higher = more signal.
Test [9] can be described thus: compounds binding Alexa647 anti-His antibody – biochemical, small-molecule microarray, 635 nm fluorescence, artefact control for SMM control protein annotation, primary screen (AID 1128).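 Also: score merges feature fluorescence with signal-to-noise for each printed compound spot.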 The conditions noted are these: higher = more signal.
Test [10] deals with Human papillomavirus type 1a E7 protein (residues 1-88). Nature of the test: HPV1a E7 small-molecule binders, primary screen, biochemical, small-molecule microarray, residues 1-88, 635 nm (AID 1129). The conditions noted are these: small-molecule microarray binding, fluorescence 635 nm; higher = more signal.
Test [11] addresses Focal adhesion kinase 1 (Homo sapiens) (UniProt Q05397). As to the kind of experiment: PTK2 protein binding on printed compound slides – biochemical, small-molecule microarray, 635/667 nm fluorescence, BSA, DTT, primary screen (AID 1130).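 Also: composite of spot emission at 667 nm and signal to noise over triplicate slides.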 The conditions noted are these: 635 nm fluorescence, higher = more signal.
The subject of test [12] is Fibrinogen (Alexa647-labelled). Nature of the test: Alexa647-fibrinogen binding to printed small molecules – biochemical, small-molecule microarray, 635/667 nm fluorescence, artefact control for SMM control-protein annotation, profiling panel (AID 1131).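 Also: z-score merges 667 nm fluorescence with per-spot signal-to-noise over triplicate slides.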 Particulars: fibrinogen-A647 binding fluorescence, higher = more signal.
The target of test [13] is Follistatin (Homo sapiens) (UniProt P19883). Nature of the test: FST protein binding to printed compounds – biochemical, small-molecule microarray, 635/667 nm fluorescence, primary screen (AID 1132). The conditions noted are these: 635 nm fluorescence, higher = more signal.
Chain of Follistatin (Homo sapiens) (P19883 whole entry, looked up): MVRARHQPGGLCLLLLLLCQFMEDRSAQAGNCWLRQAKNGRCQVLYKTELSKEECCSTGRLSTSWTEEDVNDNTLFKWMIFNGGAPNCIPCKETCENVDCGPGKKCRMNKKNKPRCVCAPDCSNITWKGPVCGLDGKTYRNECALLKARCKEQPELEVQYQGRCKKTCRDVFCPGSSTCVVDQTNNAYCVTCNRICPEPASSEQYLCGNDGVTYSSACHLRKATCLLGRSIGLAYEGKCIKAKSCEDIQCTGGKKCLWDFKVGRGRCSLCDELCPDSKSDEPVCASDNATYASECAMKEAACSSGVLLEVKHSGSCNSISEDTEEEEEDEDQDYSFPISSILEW
Test [14] has as its target Fibroblast growth factor 2 (Homo sapiens) (UniProt P09038). Nature of the test: basic fibroblast growth factor binding to printed compounds – biochemical, small-molecule microarray, 635/667 nm fluorescence, primary screen (AID 1133). The conditions noted are these: FGF2, fluorescence 635/667, higher = more signal.
Test [15] is described as follows: JC-1 mitochondrial potential readout, lung cancer cells – cell-based, A549, JC-1 fluorescence, basal, 24 h, 100 nL, profiling panel (AID 1138).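 Also: A549 lung adenocarcinoma cells under basal conditions with no added stimulus; test concentration not given here.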 The conditions noted are these: higher = more signal.
Another test relates to Lefty1. As to the kind of experiment: Lefty1 protein binding to printed compounds – biochemical, small-molecule microarray, 635/667 nm fluorescence, primary screen (AID 1139). The conditions noted are these: fluorescence 635/667, higher = more signal.
Test [16] concerns wheat germ agglutinin (Triticum aestivum), Alexa647-labelled. As to the kind of experiment: Alexa647-WGA lectin binding to printed small molecules – biochemical, small-molecule microarray, 635/667 nm fluorescence, artefact control for SMM control-protein annotation, profiling panel (AID 1140).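 Also: score merges 667 nm feature emission with signal to noise over triplicate slides.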 Particulars: WGA-A647 binding, 635 nm fluorescence, higher = more signal.
In test [17] the target is Luciferin 4-monooxygenase (Photinus pyralis) (UniProt P08659). Nature of the test: inhibition of purified Photinus pyralis luciferase – biochemical, luminescence, purified enzyme, 2006 set, primary screen (AID 1141).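 Also: cell-free assay with purified firefly luciferase at 100 ng per well in PBS; test concentration not given here.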 Particulars: purified firefly luciferase, SteadyGlo luminescence, 30 min; higher = more signal, called active from +8 up or from −8 down.
Chain of Luciferin 4-monooxygenase (Photinus pyralis) (P08659 whole entry, looked up): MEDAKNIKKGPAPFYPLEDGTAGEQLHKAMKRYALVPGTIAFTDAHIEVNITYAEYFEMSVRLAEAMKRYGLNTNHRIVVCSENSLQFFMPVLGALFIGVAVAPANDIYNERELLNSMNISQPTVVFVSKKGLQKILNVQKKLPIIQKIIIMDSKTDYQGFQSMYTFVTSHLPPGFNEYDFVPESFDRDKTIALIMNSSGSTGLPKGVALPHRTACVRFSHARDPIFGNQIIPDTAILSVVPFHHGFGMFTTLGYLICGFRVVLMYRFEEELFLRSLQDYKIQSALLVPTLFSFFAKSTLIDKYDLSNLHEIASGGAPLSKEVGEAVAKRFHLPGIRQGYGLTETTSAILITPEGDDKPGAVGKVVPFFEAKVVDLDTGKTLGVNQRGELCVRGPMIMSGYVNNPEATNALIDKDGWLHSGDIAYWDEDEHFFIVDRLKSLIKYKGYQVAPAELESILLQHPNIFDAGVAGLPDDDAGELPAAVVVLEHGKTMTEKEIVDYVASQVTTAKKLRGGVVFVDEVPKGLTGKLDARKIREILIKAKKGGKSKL

Calls of active or inactive are those of the source.

Chain of Focal adhesion kinase 1 (Homo sapiens) (Q05397 whole entry, looked up): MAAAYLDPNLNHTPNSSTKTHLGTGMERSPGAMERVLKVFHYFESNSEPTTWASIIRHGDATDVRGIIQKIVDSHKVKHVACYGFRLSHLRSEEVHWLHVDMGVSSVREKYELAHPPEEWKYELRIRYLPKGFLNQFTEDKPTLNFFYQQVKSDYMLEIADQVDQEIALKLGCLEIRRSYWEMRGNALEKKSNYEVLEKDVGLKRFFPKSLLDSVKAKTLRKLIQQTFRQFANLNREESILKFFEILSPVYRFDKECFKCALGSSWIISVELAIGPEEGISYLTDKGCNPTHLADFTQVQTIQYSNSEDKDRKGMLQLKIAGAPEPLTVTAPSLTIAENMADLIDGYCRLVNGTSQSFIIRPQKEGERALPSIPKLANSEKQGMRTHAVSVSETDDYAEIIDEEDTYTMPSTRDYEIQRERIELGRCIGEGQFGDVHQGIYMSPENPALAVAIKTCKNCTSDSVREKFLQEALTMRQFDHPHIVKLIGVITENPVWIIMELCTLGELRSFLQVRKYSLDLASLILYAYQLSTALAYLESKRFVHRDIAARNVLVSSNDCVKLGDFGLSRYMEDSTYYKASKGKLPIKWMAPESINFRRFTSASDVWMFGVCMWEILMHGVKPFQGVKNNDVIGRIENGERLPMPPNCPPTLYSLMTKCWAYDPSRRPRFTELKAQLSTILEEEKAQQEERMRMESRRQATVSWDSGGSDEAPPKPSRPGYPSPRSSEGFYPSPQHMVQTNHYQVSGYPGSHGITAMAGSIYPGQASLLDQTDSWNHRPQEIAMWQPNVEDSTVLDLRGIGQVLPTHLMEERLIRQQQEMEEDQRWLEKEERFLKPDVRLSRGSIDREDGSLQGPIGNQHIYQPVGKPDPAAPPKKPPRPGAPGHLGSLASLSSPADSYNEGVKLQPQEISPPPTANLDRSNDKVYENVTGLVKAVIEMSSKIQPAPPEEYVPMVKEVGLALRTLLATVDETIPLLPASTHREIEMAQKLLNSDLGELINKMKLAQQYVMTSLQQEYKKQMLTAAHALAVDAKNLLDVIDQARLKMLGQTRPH
Chain of Fibroblast growth factor 2 (Homo sapiens) (P09038 whole entry, looked up): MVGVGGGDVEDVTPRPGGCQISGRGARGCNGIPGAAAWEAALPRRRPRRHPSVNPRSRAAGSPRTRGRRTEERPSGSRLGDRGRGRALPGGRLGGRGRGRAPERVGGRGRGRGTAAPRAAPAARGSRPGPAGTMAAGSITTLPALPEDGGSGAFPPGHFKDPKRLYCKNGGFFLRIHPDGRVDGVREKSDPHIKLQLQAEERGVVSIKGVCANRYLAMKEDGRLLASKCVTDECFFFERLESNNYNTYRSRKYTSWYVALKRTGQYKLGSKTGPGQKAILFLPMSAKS
Chain of Concanavalin-A (Canavalia ensiformis) (P02866 whole entry, looked up): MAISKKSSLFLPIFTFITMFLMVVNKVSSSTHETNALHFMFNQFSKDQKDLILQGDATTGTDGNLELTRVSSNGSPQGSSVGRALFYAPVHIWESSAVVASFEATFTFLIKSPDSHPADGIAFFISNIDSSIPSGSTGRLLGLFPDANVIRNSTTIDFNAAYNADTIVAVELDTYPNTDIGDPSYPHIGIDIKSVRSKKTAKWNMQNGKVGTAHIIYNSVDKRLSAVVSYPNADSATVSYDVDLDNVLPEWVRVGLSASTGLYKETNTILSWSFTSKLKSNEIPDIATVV

Take `COc1ccc([Si](C)(C)[C@H]2[C@H](CC(=O)N(CCO)Cc3ccccc3)O[C@@]3(C(=O)N(Cc4cccc(N5C(=O)COc6ccccc65)c4)c4ccccc43)[C@@H]2C)cc1`: the composite z-score was -1.06 with Albumin (Bos taurus); 0.0961 in test [2]; -0.118 in [3]; 0.462 in test [4]; 1.69 in test [5]; -0.045 in test [6]. The composite z-score in the test with Sam68 (KHDRBS1) is 0.897; in test [7], 0.81; in [8] it was 1.06; in test [9] it was 1.11; in [10] it was 0.965; in [11] it was 1.45. The composite z-score in [12] was 0.147; in test [13], 1.05; in test [14] it was 1.52; with Lefty1, 1.26; in test [16], 0.528. For the same compound, in test [1], the composite Z-score was 0.616 (inactive). Moreover, the z-score in test [15] was -0.0909; in test [17], -1.8 (inactive).

Take `C=CCN1C(=O)[C@@]2(O[C@@H](CCO)[C@H]([Si](C)(C)c3ccc(OC)cc3)[C@H]2C)c2cc(N(C=O)c3ccccc3)ccc21`: the composite z-score was 0.377 in the test with Albumin (Bos taurus); -0.0918 in test [2]; -0.0895 in test [3]; 0.246 in [4]; 0.396 in test [5]; 0.222 in test [6]. In addition, the composite z-score with Sam68 (KHDRBS1) was 0.807; in test [7], -0.332; in [8], 0.67; in [9], 1.03; in test [10], 0.721; in test [11] it was -0.115. For the same compound, the composite z-score is 0.373 in test [12]; 0.203 in test [13]; 0.0479 in test [14]; 0.124 with Lefty1; 0.918 in test [16]. In addition, the composite Z-score in test [1] is 0.459 (inactive). Besides, the z-score is -0.688 in test [15] and -1.66 (inactive) in test [17].

Consider `COCCOC(=O)N1C(=O)[C@@]2(c3ccccc31)[C@H](C(=O)Nc1nc3ccccc3s1)[C@H]1C(=O)O[C@H](c3ccccc3)[C@H](c3ccccc3)N1[C@@H]2c1ccc(O)cc1`, for which the composite z-score with Albumin (Bos taurus) is 0.794; in [2] it was 0.288; in test [3], -0.0551; in [4], 0.435; in test [5], 0.903; in test [6] it was 0.418. The composite z-score in the test with Sam68 (KHDRBS1) worked out at 1.3; in test [7], 0.318; in [8] it was 1.21; in test [9] it was 1.68; in test [10], 1.2; in test [11], 0.261. Also, the composite z-score in test [12] is 0.976; in [13] it was 1.32; in [14] it was 1.06; in the test on Lefty1 it was 0.983; in [16] it was 1.16. Further, the composite Z-score in test [1] is -0.706 (inactive). In addition, the z-score in [15] was -2.31; in test [17], -2.88 (inactive).

Consider `C=CCN1C(=O)[C@@]2(O[C@@H](CCO)[C@H]([Si](C)(C)c3ccc(OC)cc3)[C@H]2C)c2cc(N3C(=O)c4cccc5cccc3c45)ccc21`, for which the composite z-score was 0.691 with Albumin (Bos taurus); 0.0425 in test [2]; -0.0956 in test [3]; 0.355 in [4]; 0.964 in test [5]; 1.13 in [6]. Besides, the composite z-score in the test with Sam68 (KHDRBS1) was 0.897; in [7] it was -0.487; in test [8], 1.06; in [9] it was 2.09; in [10], 1; in test [11], 0.617. The composite z-score was 0.302 in test [12]; -0.233 in test [13]; -0.145 in test [14]; -0.272 in the test on Lefty1; 0.525 in [16]. The composite Z-score in test [1] was -0.159 (inactive). The values for the z-score in test [15] and in [17] were -0.456 and -1.53 (inactive), respectively.

Take `NC(=O)NCC#Cc1ccc2c(c1)[C@]1(C(=O)N2)[C@H](c2ccc(OCCO)cc2)N2[C@H](c3ccccc3)[C@H](c3ccccc3)OC(=O)[C@H]2[C@@H]1C(=O)Nc1nc2ccccc2s1`: the composite z-score with Albumin (Bos taurus) was -0.0355; in test [2], -0.132; in test [3], -0.0629; in test [4], 0.0165; in [5], 0.966; in test [6], 0.436. Also, the composite z-score in the test on Sam68 (KHDRBS1) was -0.112; in [7] it was 0.175; in [8], 0.0806; in test [9] it was -0.609; in test [10] it was 0.123; in [11], 0.0616. Further, the composite z-score is 0.0886 in test [12]; 0.923 in test [13]; -0.292 in test [14]; -0.609 in the test with Lefty1; 0.244 in [16]. For the same compound, the composite Z-score in [1] is -0.883 (inactive). Besides, the z-score is -2.17 in [15] and -2.15 (inactive) in test [17].
